mHTT-CaM PPI inh: mutant huntingtin-calmodulin interaction inhibitors – biochemical, AlphaScreen, primary screen | P42858 | AlphaScreen His-mHTT/GST-CaM binding, luminescence | inhibition, % at 15 µM | actives 3.6% (n = 190,000) | AID 1671202, 2021;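 note: 0% = both proteins with DMSO and 100% = one protein alone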
Target sequence (P42858 whole entry, looked up, stated change not applied): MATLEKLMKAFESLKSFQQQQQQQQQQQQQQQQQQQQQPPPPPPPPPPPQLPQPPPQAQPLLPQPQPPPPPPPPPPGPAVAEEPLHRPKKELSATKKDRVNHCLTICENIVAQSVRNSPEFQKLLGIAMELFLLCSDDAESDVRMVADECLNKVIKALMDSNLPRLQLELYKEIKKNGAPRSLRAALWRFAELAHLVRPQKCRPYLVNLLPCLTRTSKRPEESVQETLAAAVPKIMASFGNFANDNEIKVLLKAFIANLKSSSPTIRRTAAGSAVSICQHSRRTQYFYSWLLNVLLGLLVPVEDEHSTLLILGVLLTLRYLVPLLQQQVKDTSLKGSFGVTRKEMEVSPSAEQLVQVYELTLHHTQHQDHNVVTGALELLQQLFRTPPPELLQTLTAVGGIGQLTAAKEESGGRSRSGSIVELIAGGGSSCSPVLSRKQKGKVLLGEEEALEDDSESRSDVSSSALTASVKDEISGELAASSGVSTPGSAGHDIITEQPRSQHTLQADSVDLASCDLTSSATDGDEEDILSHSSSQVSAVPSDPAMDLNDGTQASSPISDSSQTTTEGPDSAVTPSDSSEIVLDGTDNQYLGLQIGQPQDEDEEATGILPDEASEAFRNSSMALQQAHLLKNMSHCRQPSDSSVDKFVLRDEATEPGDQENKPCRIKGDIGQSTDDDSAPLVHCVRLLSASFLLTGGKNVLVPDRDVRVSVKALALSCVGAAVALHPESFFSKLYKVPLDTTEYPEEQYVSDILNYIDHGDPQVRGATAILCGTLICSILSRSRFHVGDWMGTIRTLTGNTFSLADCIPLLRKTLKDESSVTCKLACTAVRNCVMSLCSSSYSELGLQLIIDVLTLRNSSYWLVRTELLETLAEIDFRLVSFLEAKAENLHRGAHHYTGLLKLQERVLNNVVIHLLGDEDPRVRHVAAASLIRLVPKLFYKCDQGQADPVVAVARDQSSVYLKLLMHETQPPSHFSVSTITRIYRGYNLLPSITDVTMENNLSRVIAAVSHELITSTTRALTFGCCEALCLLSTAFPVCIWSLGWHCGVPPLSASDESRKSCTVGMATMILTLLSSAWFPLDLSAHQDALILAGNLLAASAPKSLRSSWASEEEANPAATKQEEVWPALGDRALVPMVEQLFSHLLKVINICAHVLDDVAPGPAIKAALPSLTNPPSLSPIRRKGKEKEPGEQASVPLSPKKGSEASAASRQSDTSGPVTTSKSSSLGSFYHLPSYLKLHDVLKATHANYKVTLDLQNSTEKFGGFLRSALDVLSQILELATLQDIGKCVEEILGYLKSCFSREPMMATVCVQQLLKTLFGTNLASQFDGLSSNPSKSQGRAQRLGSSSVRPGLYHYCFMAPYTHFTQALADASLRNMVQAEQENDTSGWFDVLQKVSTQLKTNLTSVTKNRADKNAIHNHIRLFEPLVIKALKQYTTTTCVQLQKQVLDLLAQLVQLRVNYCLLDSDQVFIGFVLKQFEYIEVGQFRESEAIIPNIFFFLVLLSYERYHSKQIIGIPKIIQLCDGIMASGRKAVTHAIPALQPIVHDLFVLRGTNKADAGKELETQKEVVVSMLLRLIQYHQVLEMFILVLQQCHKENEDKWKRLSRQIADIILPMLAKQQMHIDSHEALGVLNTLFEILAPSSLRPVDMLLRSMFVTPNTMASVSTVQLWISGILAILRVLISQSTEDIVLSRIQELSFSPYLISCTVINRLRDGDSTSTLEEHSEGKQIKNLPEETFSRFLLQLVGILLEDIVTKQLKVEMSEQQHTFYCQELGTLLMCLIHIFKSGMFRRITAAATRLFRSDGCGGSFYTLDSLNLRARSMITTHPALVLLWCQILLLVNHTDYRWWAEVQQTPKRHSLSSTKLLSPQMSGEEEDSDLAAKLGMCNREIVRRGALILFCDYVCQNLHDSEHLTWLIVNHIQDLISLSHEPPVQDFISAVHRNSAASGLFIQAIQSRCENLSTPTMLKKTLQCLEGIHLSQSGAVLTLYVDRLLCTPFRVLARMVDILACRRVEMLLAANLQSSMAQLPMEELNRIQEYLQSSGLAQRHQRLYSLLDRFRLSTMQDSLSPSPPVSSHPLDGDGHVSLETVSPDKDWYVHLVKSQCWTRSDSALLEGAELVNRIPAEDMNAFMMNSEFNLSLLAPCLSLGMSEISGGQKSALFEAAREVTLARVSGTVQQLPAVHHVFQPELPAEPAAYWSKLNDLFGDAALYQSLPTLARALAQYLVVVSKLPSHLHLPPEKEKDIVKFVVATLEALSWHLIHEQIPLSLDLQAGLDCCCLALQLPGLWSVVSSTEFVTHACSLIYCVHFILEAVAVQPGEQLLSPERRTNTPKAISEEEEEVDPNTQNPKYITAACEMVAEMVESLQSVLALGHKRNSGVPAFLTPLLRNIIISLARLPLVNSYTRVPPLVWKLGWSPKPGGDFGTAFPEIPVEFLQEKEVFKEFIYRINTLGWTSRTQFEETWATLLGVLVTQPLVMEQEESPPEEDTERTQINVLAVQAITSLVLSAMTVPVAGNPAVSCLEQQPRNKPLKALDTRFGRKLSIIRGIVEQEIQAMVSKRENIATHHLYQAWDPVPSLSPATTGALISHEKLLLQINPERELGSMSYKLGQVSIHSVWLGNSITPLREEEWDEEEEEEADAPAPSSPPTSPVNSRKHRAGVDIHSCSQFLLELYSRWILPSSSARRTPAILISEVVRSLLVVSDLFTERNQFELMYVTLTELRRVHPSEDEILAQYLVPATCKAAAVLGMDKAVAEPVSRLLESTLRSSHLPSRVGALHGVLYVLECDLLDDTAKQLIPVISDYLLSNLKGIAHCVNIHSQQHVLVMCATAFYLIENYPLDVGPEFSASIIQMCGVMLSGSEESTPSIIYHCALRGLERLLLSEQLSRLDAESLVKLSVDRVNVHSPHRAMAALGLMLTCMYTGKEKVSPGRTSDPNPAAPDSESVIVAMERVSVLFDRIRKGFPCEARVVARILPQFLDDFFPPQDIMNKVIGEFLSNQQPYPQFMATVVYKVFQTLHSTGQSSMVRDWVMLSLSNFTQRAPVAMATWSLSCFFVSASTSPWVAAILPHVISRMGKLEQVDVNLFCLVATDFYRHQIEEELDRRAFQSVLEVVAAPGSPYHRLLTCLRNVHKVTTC
Pf apPOL inh: Pf-apPOL inhibitors, biochemical, fluorescence | Plasmodium falciparum apicoplast DNA polymerase (apPOL) | Recombinant Pf-apPOL, molecular beacon fluorescence, 1.5 h | inhibition, % at 10 µM | actives 0.25% (n = 210,000)
Active calls of the source: *; i = inactive; · = no result shown. The sample as a whole holds a higher share of hits than the screen did. Cut-off read from the data, not from the text of the source: active = inhibition above about 50%; inactive = the rest.

SMILES	mHTT-CaM PPI inh	Pf apPOL inh
COc1cc(OC)c(OC)cc1CNc1sc2c(c1C(=O)Nc1ccccc1OC)CCC2	53*	-15
CCCn1c(C(=O)NCC2CCCO2)cc2sc(Br)cc21 (stereo unspecified)	60*	-4
O=C(c1c[nH]c2ccccc12)N1CCC2(CC1)NC(=O)N(Cc1ccccc1Cl)C2=O	98*	-7
COc1ccc(C2CC(C(F)(F)F)n3nc(C(=O)Nc4cccnc4)cc3N2)cc1 (stereo unspecified)	14	55*
CCOc1ccc(-n2c(SCC(=O)NCC3CCCO3)nc3n[nH]c(C)c3c2=N)cc1 (stereo unspecified)	9	-1
COc1ccc(C2Oc3c(OC)cccc3C3CC(c4ccc(C)o4)=NN32)cc1 (stereo unspecified)	83*	-11
COc1ccc(NC(=O)N2CCC3(CC2)Nc2cc(F)ccc2-n2cccc23)cc1	66*	-3
COc1ccc(C(=O)N2CCc3cc(OC)c(OC)cc3C2)cc1OC	-3	-5
CCOc1ccc(-c2cn3ccn(-c4ccc(OC)c(Cl)c4)c(=O)c3n2)cc1	-5	1
CC1(C)NC(C)(C)/C(=N\O)C(=NO)/C1=N/O	i	·
COc1ccc(S(=O)(=O)N2CCSC2c2cccc(Cl)c2)cc1 (stereo unspecified)	-56	-3
Cc1ccc[n+](C2C(c3ccc([N+](=O)[O-])cc3)C(C#N)=C(S)NC2(O)C2CC2)c1 (stereo unspecified)	84*	-1
COc1ccc(C2C(C#N)=C(N)Oc3n[nH]c(C)c32)cc1COc1cccc(Cl)c1 (stereo unspecified)	69*	2
Cc1ccccc1OCC(=O)N1CCN(C2=CC3=NCC(C)N3C=N2)CC1 (stereo unspecified)	100*	1
COCCCNC(=O)c1ccc(-c2ccc(N3CCSCC3)nc2)cc1	12	-2
COc1ccccc1C1=NN(C(=O)CN2CCOCC2)C(c2ccccc2Cl)C1 (stereo unspecified)	38	-4
Cc1cc2c(c(=O)[nH]1)C(=O)O/C2=C\c1cccs1	12	-3
COc1cc(CN2CCN(c3cc(C)ccc3C)CC2)cc(OC)c1OC	10	-2
COc1ccc(C=C2Oc3c(CN4CCN(C)CC4)c(O)cc(C)c3C2=O)c(OC)c1	-4	5
O=S(=O)(Nc1ccccn1)c1ccc2[nH]c3c(c2c1)CCCCC3	2	-2
CCN(CC)C(=O)Oc1ccc2c(-c3cc4cccc(OC)c4oc3=O)cc(=O)oc2c1	-2	-4
Cc1nc(-c2cccnc2)nc2c1CCC(=O)N2CCC1=CCCCC1	57*	5
Cc1ccc(CNC(=O)CCNC(=O)c2ccc3c(c2)OCO3)cc1	-3	-2
CCCSc1nnc2c(n1)OC(/C=C/c1ccco1)Nc1ccccc1-2 (stereo unspecified)	54*	2
COc1ccc(NC2=CC(=NS(=O)(=O)c3ccc(C)cc3)c3ccccc3C2=O)cc1	46	-5
SMILES	mHTT-CaM PPI inh	Pf apPOL inh
COc1c(C(=O)CC(=O)c2ccccc2)ccc2occc12	·	0
CCOc1ccc(C2=C/C(=C/c3ccc(C)c(OC)c3)C(=O)O2)cc1	-14	3
CCNS(=O)(=O)c1ccc2c(c1)C(=NO)c1cc(S(=O)(=O)NCC)ccc1-2	28	1
O=C(NCCc1c[nH]c2ccc(OCc3ccccc3)cc12)c1ccc(Cl)cc1	73*	-2
OCCn1c(-c2ccc(F)cc2)csc1=Nc1ccccc1	43	-6
CCn1cc(/C=C/C(=O)c2ccc(C)o2)cn1	-3	·
O=c1cc(-c2ccccc2)oc2c(CN3CCCCC3)c(O)c(CN3CCCCC3)c(O)c12	39	3
CN1c2cc(C(=O)N3CCN(c4ccccc4Cl)CC3)ccc2C(=O)N2CCCCC21 (stereo unspecified)	2	3
CC(=O)NCCc1csc(C2CCN(C(=O)c3ccc(C)c(C)c3)CC2)n1	26	-2
CCc1ccc(S(=O)(=O)N=C2C=CC(=O)C=C2)cc1	48	-2
O=C(O)CC(C(=O)O)c1c[nH]c2ccccc12 (stereo unspecified)	2	-11
O=C(NCc1cccnc1)C(=O)Nc1ccccc1Cl	-3	-23
COc1ccc(C2C(C(=O)Nc3ccc4c(c3)OCO4)CC(=O)N2c2ccc(OC)cc2)cc1 (stereo unspecified)	12	-8
Cc1ccc(-n2ccnc(NC(=O)c3cccc(F)c3)c2=O)cc1C	12	-1
O=[N+]([O-])c1cc(Cl)ccc1NCCCNS(=O)(=O)c1ccccc1	53*	-1
CCC(CC)N1CCN(C(=O)c2cccc3[nH]cc(CN4CCSCC4)c23)CC1	20	-3
Cc1ccc2c(c1)c1c(n2CC(O)Cn2nc(C)cc2C)CCCC1 (stereo unspecified)	46	3
O=C(O)C1CSC(c2cccc([N+](=O)[O-])c2)N1 (stereo unspecified)	4	2
Cc1ccc2c(c1)c(=O)c(C(=O)O)cn2C	-5	-3
CCN(CC)C(=O)CC(c1ccc(OC)cc1)c1c(OC)cc(OC)c2c(-c3ccccc3)cc(=O)oc12 (stereo unspecified)	88*	9
CCOC(=O)Cc1csc(NC(=O)c2ncccn2)n1	84*	-16
N#Cc1ccc(-c2csc(NC(=O)CCOc3ccccc3)n2)cc1	8	-6
CCOc1ccc(NC(NC(=O)/C=C/c2ccccc2)C(Cl)(Cl)Cl)cc1 (stereo unspecified)	36	1
Cc1ccc(Nc2nc(-c3ccc(F)cc3)cs2)cc1Cl	64*	4
N=C1S/C(=C\c2ccc(-c3cccc(C(=O)O)c3)o2)C(=O)N1c1nonc1N	47	-1
SMILES	mHTT-CaM PPI inh	Pf apPOL inh
COc1ccccc1CNC(=O)c1ccc(Cl)cc1[N+](=O)[O-]	-2	-4
COc1cc([N+](=O)[O-])cc2c1NC(c1ccccc1Cl)C1CC=CC21 (stereo unspecified)	13	2
CC1(C)CC(=O)C2=C(C1)Nc1ccccc1N(C(=O)C(F)(F)F)C2c1cccc(O)c1 (stereo unspecified)	4	-8
Cc1ccc(N=Cc2cc3c(cc2[N+](=O)[O-])OCO3)cc1I	55*	-8
COC(=O)c1ccc(NS(=O)(=O)c2ccc3[nH]c4c(c3c2)CCCCC4)cc1	68*	-1
NC(=O)c1ccccc1NC(=O)c1ccccc1[N+](=O)[O-]	2	-4
O=c1cc(-c2ccccc2Cl)oc2ccc([N+](=O)[O-])c(O)c12	5	-5
COc1ccc(C2C3=C(Nc4ncnn42)c2ccccc2OC3c2ccccc2Cl)cc1OC (stereo unspecified)	70*	-6
Cc1ccccc1C1=N/C(=C\c2ccc(F)cc2)C(=O)O1	7	-2
CCCCC(C(=O)O)n1c(O)c(C=C2C=Nc3ccccc32)sc1=S (stereo unspecified)	100*	25
Cc1cc([N+](=O)[O-])ccc1NC=C1C(=O)OC2(CCCCC2)OC1=O	3	-2
COc1cccc(C2=NN(C(=O)CN(C)C(C)=O)C(c3ccc(F)cc3)C2)c1 (stereo unspecified)	17	-2
O=[N+]([O-])c1ccc(NC(c2ccccn2)c2ccc3cccnc3c2O)cc1 (stereo unspecified)	100*	-2
COc1ccc(N=c2scc(-c3ccc(I)cc3)n2CCO)cc1	66*	-5
O=[N+]([O-])c1cccc(Nc2nc(-c3ccncc3)cs2)c1	2	0
O=C(c1cccc(N2CCNC(c3ccccc3)C2)n1)N1CCN(c2ccccc2)CC1 (stereo unspecified)	27	8

Screening data deposited in PubChem by University of Kansas High Throughput Screening Laboratory.
